Structures can show the parent of a compound that is named as a salt.
Assays:
Details in all cases: treatment time: 24 h
A549-ACTB-RAB5A [1] = test: lowest phenotypically active concentration; higher = less potent
In short: (§1)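 Fifteen reporter lines derived from A549, HepG2 and WPMY1 cells by gene editing, carrying BFP for segmentation plus GFP and RFP/FusionRed markers, were exposed to 0.3, 1, 3 or 9 µM for 24 h in four wells each and imaged live. Live-cell features from each well were normalised to solvent control wells. A well set counted as deviating when ≥3 of 4 wells lay beyond the 95th percentile of control Euclidean distances, and as reproducible when the median replicate Pearson correlation exceeded the 95th percentile of non-replicates. Phenotypic activity was assigned only when both criteria were met.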

A549-CANX-COX4 [2] = test: as above
In short: as §1

A549-GM130-SQSTM1 [3] = test: as above
In short: as §1

A549-TP53BP1-CLTA [4] = test: as above
In short: as §1

A549-TUBA1B-RELA [5] = test: as above
In short: as §1

HepG2-TP53BP1-CLTA [6] = test: as above
In short: as §1

A549-ACTB-RAB5A [7] = test: phenotypically active (imaging signature differs from DMSO and reproducible) at any of 0.3-9 uM (binary (1 = active, 0 = inactive)); higher = active
In short: as §1

A549-CANX-COX4 [8] = test: as above
In short: as §1

A549-GM130-SQSTM1 [9] = test: as above
In short: as §1

A549-TP53BP1-CLTA [10] = test: as above
In short: as §1

A549-TUBA1B-RELA [11] = test: as above
In short: as §1

HepG2-ACTB-RAB5A = test: as above
In short: as §1

HepG2-CANX-COX4 = test: as above
In short: as §1

HepG2-GM130-SQSTM1 = test: as above
In short: as §1

HepG2-TP53BP1-CLTA [12] = test: as above
In short: as §1

HepG2-TUBA1B-RELA = test: as above
In short: as §1

WPMY1-CANX-COX4 = test: as above
In short: as §1

WPMY1-GM130-SQSTM1 = test: as above
In short: as §1

WPMY1-TP53BP1-CLTA = test: as above
In short: as §1

WPMY1-TUBA1B-RELA = test: as above
In short: as §1

OC[C@H]1O[C@@H](n2cnc3c(NCc4ccco4)ncnc32)[C@H](O)[C@@H]1O [Kinetin riboside]
active: phenotypically active (A549-ACTB-RAB5A [7]) 1 | phenotypically active (A549-CANX-COX4 [8]) 1 | phenotypically active (A549-GM130-SQSTM1 [9]) 1 | phenotypically active (A549-TP53BP1-CLTA [10]) 1 | phenotypically active (A549-TUBA1B-RELA [11]) 1 | phenotypically active (HepG2-ACTB-RAB5A) 1 | phenotypically active (HepG2-CANX-COX4) 1 | phenotypically active (HepG2-GM130-SQSTM1) 1 | phenotypically active (HepG2-TP53BP1-CLTA [12]) 1 | phenotypically active (HepG2-TUBA1B-RELA) 1 | phenotypically active (WPMY1-CANX-COX4) 1 | phenotypically active (WPMY1-GM130-SQSTM1) 1 | phenotypically active (WPMY1-TP53BP1-CLTA) 1 | phenotypically active (WPMY1-TUBA1B-RELA) 1
1 µM: lowest phenotypically active concentration (A549-ACTB-RAB5A [1])
3 µM: lowest phenotypically active concentration (A549-CANX-COX4 [2]) | lowest phenotypically active concentration (A549-GM130-SQSTM1 [3]) | lowest phenotypically active concentration (A549-TP53BP1-CLTA [4]) | lowest phenotypically active concentration (A549-TUBA1B-RELA [5]) | lowest phenotypically active concentration (HepG2-TP53BP1-CLTA [6])

COc1c(C)cnc(Cn2cc(C#CCC(C)(C)O)c3c(Cl)nc(N)nc32)c1C
active: phenotypically active (A549-ACTB-RAB5A [7]) 1 | phenotypically active (A549-CANX-COX4 [8]) 1 | phenotypically active (A549-GM130-SQSTM1 [9]) 1 | phenotypically active (A549-TP53BP1-CLTA [10]) 1 | phenotypically active (A549-TUBA1B-RELA [11]) 1 | phenotypically active (HepG2-ACTB-RAB5A) 1 | phenotypically active (HepG2-CANX-COX4) 1 | phenotypically active (HepG2-GM130-SQSTM1) 1 | phenotypically active (HepG2-TP53BP1-CLTA [12]) 1 | phenotypically active (HepG2-TUBA1B-RELA) 1 | phenotypically active (WPMY1-CANX-COX4) 1 | phenotypically active (WPMY1-GM130-SQSTM1) 1 | phenotypically active (WPMY1-TP53BP1-CLTA) 1 | phenotypically active (WPMY1-TUBA1B-RELA) 1
≤ 0.3 µM: lowest phenotypically active concentration (A549-ACTB-RAB5A [1]) | lowest phenotypically active concentration (A549-CANX-COX4 [2]) | lowest phenotypically active concentration (A549-GM130-SQSTM1 [3]) | lowest phenotypically active concentration (A549-TP53BP1-CLTA [4]) | lowest phenotypically active concentration (A549-TUBA1B-RELA [5]) | lowest phenotypically active concentration (HepG2-TP53BP1-CLTA [6])

O=C(Nc1c[nH]nc1-c1nc2cc(CN3CCOCC3)ccc2[nH]1)NC1CC1
≤ 0.3 µM: lowest phenotypically active concentration (A549-ACTB-RAB5A [1]) | lowest phenotypically active concentration (A549-CANX-COX4 [2]) | lowest phenotypically active concentration (A549-GM130-SQSTM1 [3]) | lowest phenotypically active concentration (A549-TP53BP1-CLTA [4]) | lowest phenotypically active concentration (A549-TUBA1B-RELA [5]) | lowest phenotypically active concentration (HepG2-TP53BP1-CLTA [6])
active: phenotypically active (A549-ACTB-RAB5A [7]) 1 | phenotypically active (A549-CANX-COX4 [8]) 1 | phenotypically active (A549-GM130-SQSTM1 [9]) 1 | phenotypically active (A549-TP53BP1-CLTA [10]) 1 | phenotypically active (A549-TUBA1B-RELA [11]) 1 | phenotypically active (HepG2-ACTB-RAB5A) 1 | phenotypically active (HepG2-CANX-COX4) 1 | phenotypically active (HepG2-GM130-SQSTM1) 1 | phenotypically active (HepG2-TP53BP1-CLTA [12]) 1 | phenotypically active (HepG2-TUBA1B-RELA) 1 | phenotypically active (WPMY1-CANX-COX4) 1 | phenotypically active (WPMY1-GM130-SQSTM1) 1 | phenotypically active (WPMY1-TP53BP1-CLTA) 1 | phenotypically active (WPMY1-TUBA1B-RELA) 1

CN1c2ccccc2C(=O)N2CCc3c([nH]c4ccccc34)[C@H]21 [Evodiamine]
1 µM: lowest phenotypically active concentration (A549-ACTB-RAB5A [1]) | lowest phenotypically active concentration (A549-CANX-COX4 [2]) | lowest phenotypically active concentration (A549-GM130-SQSTM1 [3]) | lowest phenotypically active concentration (A549-TUBA1B-RELA [5])
active: phenotypically active (A549-ACTB-RAB5A [7]) 1 | phenotypically active (A549-CANX-COX4 [8]) 1 | phenotypically active (A549-GM130-SQSTM1 [9]) 1 | phenotypically active (A549-TP53BP1-CLTA [10]) 1 | phenotypically active (A549-TUBA1B-RELA [11]) 1 | phenotypically active (HepG2-ACTB-RAB5A) 1 | phenotypically active (HepG2-CANX-COX4) 1 | phenotypically active (HepG2-GM130-SQSTM1) 1 | phenotypically active (HepG2-TP53BP1-CLTA [12]) 1 | phenotypically active (HepG2-TUBA1B-RELA) 1 | phenotypically active (WPMY1-CANX-COX4) 1 | phenotypically active (WPMY1-GM130-SQSTM1) 1 | phenotypically active (WPMY1-TP53BP1-CLTA) 1 | phenotypically active (WPMY1-TUBA1B-RELA) 1
3 µM: lowest phenotypically active concentration (A549-TP53BP1-CLTA [4]) | lowest phenotypically active concentration (HepG2-TP53BP1-CLTA [6])

COc1ccc(N(C)c2nc(C)nc3ccccc23)cc1 [MPC 6827 hydrochloride]
≤ 0.3 µM: lowest phenotypically active concentration (A549-ACTB-RAB5A [1]) | lowest phenotypically active concentration (A549-CANX-COX4 [2]) | lowest phenotypically active concentration (A549-GM130-SQSTM1 [3]) | lowest phenotypically active concentration (A549-TUBA1B-RELA [5]) | lowest phenotypically active concentration (HepG2-TP53BP1-CLTA [6])
active: phenotypically active (A549-ACTB-RAB5A [7]) 1 | phenotypically active (A549-CANX-COX4 [8]) 1 | phenotypically active (A549-GM130-SQSTM1 [9]) 1 | phenotypically active (A549-TP53BP1-CLTA [10]) 1 | phenotypically active (A549-TUBA1B-RELA [11]) 1 | phenotypically active (HepG2-ACTB-RAB5A) 1 | phenotypically active (HepG2-CANX-COX4) 1 | phenotypically active (HepG2-GM130-SQSTM1) 1 | phenotypically active (HepG2-TP53BP1-CLTA [12]) 1 | phenotypically active (HepG2-TUBA1B-RELA) 1 | phenotypically active (WPMY1-CANX-COX4) 1 | phenotypically active (WPMY1-GM130-SQSTM1) 1 | phenotypically active (WPMY1-TP53BP1-CLTA) 1 | phenotypically active (WPMY1-TUBA1B-RELA) 1
1 µM: lowest phenotypically active concentration (A549-TP53BP1-CLTA [4])

CO[C@H]1C=CC=C(C)C(=O)NC2=CC(=O)C(NCCN(C)C)=C(C[C@@H](C)C[C@H](OC)[C@H](O)[C@@H](C)C=C(C)[C@@H]1OC(N)=O)C2=O [17-DMAG hydrochloride]
≤ 0.3 µM: lowest phenotypically active concentration (A549-ACTB-RAB5A [1]) | lowest phenotypically active concentration (A549-CANX-COX4 [2]) | lowest phenotypically active concentration (A549-GM130-SQSTM1 [3]) | lowest phenotypically active concentration (A549-TP53BP1-CLTA [4]) | lowest phenotypically active concentration (A549-TUBA1B-RELA [5]) | lowest phenotypically active concentration (HepG2-TP53BP1-CLTA [6])
active: phenotypically active (A549-ACTB-RAB5A [7]) 1 | phenotypically active (A549-CANX-COX4 [8]) 1 | phenotypically active (A549-GM130-SQSTM1 [9]) 1 | phenotypically active (A549-TP53BP1-CLTA [10]) 1 | phenotypically active (A549-TUBA1B-RELA [11]) 1 | phenotypically active (HepG2-ACTB-RAB5A) 1 | phenotypically active (HepG2-CANX-COX4) 1 | phenotypically active (HepG2-GM130-SQSTM1) 1 | phenotypically active (HepG2-TP53BP1-CLTA [12]) 1 | phenotypically active (HepG2-TUBA1B-RELA) 1 | phenotypically active (WPMY1-CANX-COX4) 1 | phenotypically active (WPMY1-GM130-SQSTM1) 1 | phenotypically active (WPMY1-TP53BP1-CLTA) 1 | phenotypically active (WPMY1-TUBA1B-RELA) 1

NC1(C(=O)N[C@@H](CCO)c2ccc(Cl)cc2)CCN(c2ncnc3[nH]ccc23)CC1
≤ 0.3 µM: lowest phenotypically active concentration (A549-ACTB-RAB5A [1])
3 µM: lowest phenotypically active concentration (A549-TUBA1B-RELA [5])
active: phenotypically active (A549-ACTB-RAB5A [7]) 1 | phenotypically active (A549-CANX-COX4 [8]) 1 | phenotypically active (A549-GM130-SQSTM1 [9]) 1 | phenotypically active (A549-TP53BP1-CLTA [10]) 1 | phenotypically active (A549-TUBA1B-RELA [11]) 1 | phenotypically active (HepG2-ACTB-RAB5A) 1 | phenotypically active (HepG2-CANX-COX4) 1 | phenotypically active (HepG2-GM130-SQSTM1) 1 | phenotypically active (HepG2-TP53BP1-CLTA [12]) 1 | phenotypically active (HepG2-TUBA1B-RELA) 1 | phenotypically active (WPMY1-CANX-COX4) 1 | phenotypically active (WPMY1-GM130-SQSTM1) 1 | phenotypically active (WPMY1-TP53BP1-CLTA) 1 | phenotypically active (WPMY1-TUBA1B-RELA) 1
1 µM: lowest phenotypically active concentration (A549-CANX-COX4 [2]) | lowest phenotypically active concentration (A549-GM130-SQSTM1 [3]) | lowest phenotypically active concentration (A549-TP53BP1-CLTA [4]) | lowest phenotypically active concentration (HepG2-TP53BP1-CLTA [6])

CCCCCCCCCCCCCCCC[n+]1ccn(Cc2ccccc2)c1C
1 µM: lowest phenotypically active concentration (A549-ACTB-RAB5A [1]) | lowest phenotypically active concentration (A549-TP53BP1-CLTA [4]) | lowest phenotypically active concentration (A549-TUBA1B-RELA [5]) | lowest phenotypically active concentration (HepG2-TP53BP1-CLTA [6])
≤ 0.3 µM: lowest phenotypically active concentration (A549-CANX-COX4 [2]) | lowest phenotypically active concentration (A549-GM130-SQSTM1 [3])
active: phenotypically active (A549-ACTB-RAB5A [7]) 1 | phenotypically active (A549-CANX-COX4 [8]) 1 | phenotypically active (A549-GM130-SQSTM1 [9]) 1 | phenotypically active (A549-TP53BP1-CLTA [10]) 1 | phenotypically active (A549-TUBA1B-RELA [11]) 1 | phenotypically active (HepG2-ACTB-RAB5A) 1 | phenotypically active (HepG2-CANX-COX4) 1 | phenotypically active (HepG2-GM130-SQSTM1) 1 | phenotypically active (HepG2-TP53BP1-CLTA [12]) 1 | phenotypically active (HepG2-TUBA1B-RELA) 1 | phenotypically active (WPMY1-CANX-COX4) 1 | phenotypically active (WPMY1-GM130-SQSTM1) 1 | phenotypically active (WPMY1-TP53BP1-CLTA) 1 | phenotypically active (WPMY1-TUBA1B-RELA) 1
